Data published in PubChem BioAssay.
Records with an inconclusive call do not appear. The source made the active and inactive calls.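 The calls were made as follows, unless noted: active = growth inhibition above 25% in both replicates, a cutoff set 3 SD above the mean; inconclusive = above 25% in only one replicate; inactive = the rest.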

What was measured:
[1] = reducers of endogenous Her2 protein level, primary screen, SKBR3 breast tumor cells, AlphaScreen, ATP viability (AID 461;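 active = Her2 level under about 52% in both replicate screens, with viability over 70% of control, limit read from the data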;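 as to Her2 level: lower value means less Her2 protein in the cells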;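 as to viability: percent of carrier control wells set as 100% viability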); details: 18-24 h, measured here: SKBR3 viability, ATP luminescence, at 10 µM
[2] = target: Receptor tyrosine-protein kinase erbB-2 (Homo sapiens) (UniProt P04626); test: as above; details: 18-24 h, at 10 µM, stronger effect = lower value
Sequence of Receptor tyrosine-protein kinase erbB-2 (Homo sapiens) (P04626 whole entry, looked up): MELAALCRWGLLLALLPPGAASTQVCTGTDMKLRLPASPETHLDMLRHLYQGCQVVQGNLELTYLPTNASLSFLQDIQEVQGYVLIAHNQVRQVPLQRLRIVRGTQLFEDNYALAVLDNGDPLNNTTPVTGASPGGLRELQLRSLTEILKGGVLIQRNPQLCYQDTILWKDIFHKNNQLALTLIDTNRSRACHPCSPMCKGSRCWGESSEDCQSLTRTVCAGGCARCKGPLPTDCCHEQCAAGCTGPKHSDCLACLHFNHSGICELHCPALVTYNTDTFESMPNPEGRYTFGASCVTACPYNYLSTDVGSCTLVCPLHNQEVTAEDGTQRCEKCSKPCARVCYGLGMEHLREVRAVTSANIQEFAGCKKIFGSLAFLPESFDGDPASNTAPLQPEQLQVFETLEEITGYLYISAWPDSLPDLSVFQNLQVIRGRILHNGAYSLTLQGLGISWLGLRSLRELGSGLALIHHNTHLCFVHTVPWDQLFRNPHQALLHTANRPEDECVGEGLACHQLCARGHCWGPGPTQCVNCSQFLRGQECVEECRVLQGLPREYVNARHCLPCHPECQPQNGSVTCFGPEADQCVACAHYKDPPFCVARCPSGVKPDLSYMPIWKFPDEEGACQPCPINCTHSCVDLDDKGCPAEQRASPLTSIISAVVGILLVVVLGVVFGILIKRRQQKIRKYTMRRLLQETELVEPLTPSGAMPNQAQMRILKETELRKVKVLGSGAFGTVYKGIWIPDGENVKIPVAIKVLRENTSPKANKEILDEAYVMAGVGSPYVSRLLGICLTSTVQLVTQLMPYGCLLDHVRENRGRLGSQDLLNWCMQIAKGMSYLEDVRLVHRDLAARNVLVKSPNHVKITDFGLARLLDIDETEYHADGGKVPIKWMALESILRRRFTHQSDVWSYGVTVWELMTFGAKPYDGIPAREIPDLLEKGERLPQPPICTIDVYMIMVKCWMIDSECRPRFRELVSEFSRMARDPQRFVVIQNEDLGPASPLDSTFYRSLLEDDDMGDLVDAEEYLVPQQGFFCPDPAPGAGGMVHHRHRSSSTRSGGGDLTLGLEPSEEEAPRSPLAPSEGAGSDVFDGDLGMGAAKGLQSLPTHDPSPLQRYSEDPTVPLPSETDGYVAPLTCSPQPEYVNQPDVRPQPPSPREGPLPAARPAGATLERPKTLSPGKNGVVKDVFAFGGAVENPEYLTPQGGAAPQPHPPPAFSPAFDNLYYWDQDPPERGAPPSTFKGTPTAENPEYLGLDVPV

[3] = SK-BR-3 cell growth inhibitors, pilot screen, 24 h, human (AID 572;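 active = viability at or below 10% of carrier control in both of two separate runs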;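 also: compound exposure lasted between 18 and 24 h rather than exactly 24 h; 100% = carrier-treated control wells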); details: SK-BR-3 viability, CellTiter-Glo luminescence, at 10 µM, stronger effect = lower value
[4] = HUVEC growth inhibition – cell-based, human, primary screen (AID 575;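 active = viability at or below 30% in both replicate assays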;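 also: 100% = median of untreated cell wells with 0.1% DMSO on each plate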); details: HUVEC proliferation, CellTiter-Glo luminescence, 72 h; at 10 µM; stronger effect = lower value
[5] = growth inhibitors of H69AR lung tumor, primary screen, human, duplicate replicates (AID 580;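 active = viability at or under a set limit in both replicates, limit being median viability minus 3 SD, cut at about 48% in these data, passing the limit was not always enough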;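 also: 100% = mean luminescence of untreated wells and 0% = no signal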); details: H69AR lung tumor cells viability, ATP luminescence, 72 h; at 10 µM; stronger effect = lower value
[6] = reversal of MRP1-mediated doxorubicin resistance, pilot screen, H69AR cells, doxorubicin co-treatment (AID 601;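 active = viability loss from added drug above about 55%, and viability with drug at most 40%, in both replicates, limit read from the data, passing the limit was not always enough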); details: CellTiter-Glo, 72 h, at 10 µM; for differential viability (reversal): stronger effect = higher value
[7] = 384-well plate pilot, post-Golgi transport modulator project, inhibition of yeast transport mutant growth (AID 636; in the data active = inhibition above about 31%); details: absorbance 615 nm, about 18 h, stronger effect = higher value
[8] = growth suppression of yeast trafficking mutant, preliminary HTS, modulators of trafficking downstream of Golgi apparatus project, 1536-format plate, OD 615 nm (AID 637; in the data active = inhibition above about 30%); details: yeast transport mutant growth, absorbance 615 nm, 18 h; stronger effect = higher value
[9] = OD615 S. cerevisiae growth inhibition, permissive medium, pilot counter-assay, permissive growth control for S. cerevisiae lifespan shortening project (AID 705); details: OD615, 24 h, at 10 µM, stronger effect = higher value
[10] = Restrictive medium S. cerevisiae growth inhibition, OD615, pilot screen of yeast lifespan reduction project, restrictive growth control (AID 706;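 active = growth inhibition above a set limit, 3 SD over mean compound inhibition, in both replicates, cut at about 43% in these data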;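 also: modified DeaD lifespan yeast strain shifted to restrictive glucose medium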); details: OD615, 48 h, at 10 µM, stronger effect = higher value
[11] = viability gain of MRP-1-high H69AR cells under doxorubicin, pilot screen, MRP-1 activator project, CellTiter-Glo, duplicate (AID 807;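 active = viability increase at or above a cutoff of the median across tested compounds plus 3 SD, cut at about 8.5% in these data, passing the limit was not always enough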;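 also: compound pretreatment 18-22 h then 72 h combined with doxorubicin; 0% = doxorubicin alone and 100% = vehicle without doxorubicin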); details: H69AR viability with doxorubicin, CellTiter-Glo luminescence; at 10 µM; stronger effect = higher value
[12] = growth suppression of beta-catenin knockout HCT116, pilot screen, human colon tumor cells (AID 823;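 active = cell viability at or below a set limit in both duplicate runs, the limit being the all-compound median minus 4 SD, cut at about 23% in these data, passing the limit was not always enough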;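 also: 0% = wells killed by 20 µM Hyamine and 100% = untreated DMSO cell wells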); details: CellTiter-Glo, 60 h, at 10 µM, stronger effect = lower value
[13] = growth suppression of PTEN-deleted HCT116, pilot screen, cell-based, HCT116 clonal line, CellTiter-Glo (AID 824;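 active = viability at or below 27.92% in each of two runs, the all-compound median minus 4 SD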;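 also: 0% = 20 µM Hyamine control and 100% = vehicle cell control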); details: 60 h, at 10 µM, stronger effect = lower value
[14] = inhibitors of the yeast RAM network, pilot screen, dse1pr::URA3 reporter, 5-FOA selection (AID 869;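 active = inhibition over a set limit, the all-compound mean plus 3 SD, in both replicate runs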;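 also: 0% = DMSO wells with no growth and 100% = 10 µM 1-NA-PP1 with full growth; RAM network block rescues cells from 5-FOA so hits raise OD615 growth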); details: S. cerevisiae dse1pr::URA3 5-FOA growth, OD615, 2 d; at 10 µM; stronger effect = higher value; strain carries analog-sensitive mutant Cbk1 kinase
[15] = RAM signaling pathway blockade in yeast – S. cerevisiae, Pdr1DBD-CYC8 efflux-inhibited sensitized strain, primary screen (AID 1298;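 active = RAM network inhibition above 8.4% in each of two replicates, 3 SD over the compound average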;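 also: 0% = DMSO untreated cells without growth and 100% = 10 µM 1-NA-PP1 full growth; higher means more yeast growth rescued from 5-FOA killing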); details: S. cerevisiae cbk1-as DSE1-URA3 strain, 5-FOA growth OD615, 2 d; at 50 µM; stronger effect = higher value
[16] = H69AR cells + 2 uM doxorubicin, measured here: viability with 2 uM doxorubicin, stronger effect = lower value
[17] = H69AR cells, compound alone cytotoxicity

COc1ccc(NS(=O)(=O)c2coc(C(N)=O)c2)cc1Cl
99.1%: viability [6, 17]
107%: viability [6, 16]
inactive: Her2 level [2] 110% | viability [3] 101% | viability [4] 119% | viability [5] 99.1% | differential viability (reversal) ([6]; H69AR cells + 2 uM doxorubicin) -8.07% | inhibition [7] 0% | inhibition [8] 11% | growth inhibition [9] -21.1% | growth inhibition [10] -10.9% | viability increase [11] -0.71% | viability [12] 108% | viability [13] 102% | inhibition [14] 1.92% | RAM network inhibition [15] 1.58%
101%: viability [1]

CCOC(=O)CN1C(=O)C(=O)c2cccc(C)c21
76.6%: viability [6, 16]
76%: viability [6, 17]
inactive: Her2 level [2] 101% | viability [3] 80% | viability [4] 86.5% | viability [5] 76% | differential viability (reversal) ([6]; H69AR cells + 2 uM doxorubicin) -0.56% | inhibition [7] -1.54% | inhibition [8] -0.5% | growth inhibition [9] 0.235% | growth inhibition [10] -4.38% | viability increase [11] -4.97% | viability [12] 88.4% | viability [13] 92.4% | inhibition [14] 1.77% | RAM network inhibition [15] 1.05%
80%: viability [1]

CCSc1nc2c(c(=O)[nH]1)C(c1cccnc1)C(C(=O)OC(C)C)=C(C)N2 (stereo not given)
97.4%: viability [6, 17]
95.5%: viability [1]
inactive: Her2 level [2] 83.5% | viability [3] 95.5% | viability [4] 90.9% | viability [5] 97.4% | differential viability (reversal) ([6]; H69AR cells + 2 uM doxorubicin) 15.6% | inhibition [7] -4.19% | inhibition [8] -0.33% | growth inhibition [9] -18.5% | growth inhibition [10] -8.67% | viability increase [11] -3.07% | viability [12] 92.3% | viability [13] 92.5% | inhibition [14] 0.98% | RAM network inhibition [15] 0.72%
81.8%: viability [6, 16]

COc1ccc(NC(=O)CSc2nnc(-c3ccccc3)n2N)cc1
inactive: Her2 level [2] 87.5% | viability [3] 97.5% | viability [4] 94.7% | viability [5] 93.6% | differential viability (reversal) ([6]; H69AR cells + 2 uM doxorubicin) 17.2% | inhibition [7] -7.87% | inhibition [8] -0.16% | growth inhibition [9] 0.265% | growth inhibition [10] 3.57% | viability increase [11] 0.58% | viability [12] 101% | viability [13] 108% | inhibition [14] 1.12% | RAM network inhibition [15] 3.84%
93.6%: viability [6, 17]
97.5%: viability [1]
76.4%: viability [6, 16]

COc1cccc(C2=NOC(C(=O)N3CCN(c4ccccc4)CC3)C2)c1OC (stereo not given)
86.5%: viability [6, 17]
98.5%: viability [6, 16]
inactive: Her2 level [2] 97.5% | viability [3] 104% | viability [4] 95.9% | viability [5] 86.5% | differential viability (reversal) ([6]; H69AR cells + 2 uM doxorubicin) -12% | inhibition [7] -6.13% | inhibition [8] 0% | growth inhibition [9] -7.02% | growth inhibition [10] -5.35% | viability increase [11] 2.2% | viability [12] 93.6% | viability [13] 96.5% | inhibition [14] -0.58% | RAM network inhibition [15] 1%
104%: viability [1]

O=C(COc1ccc(=O)n(-c2ccccc2)n1)Nc1ccccc1
96%: viability [1]
98.8%: viability [6, 17]
92.4%: viability [6, 16]
inactive: Her2 level [2] 95.5% | viability [3] 96% | viability [4] 102% | viability [5] 98.8% | differential viability (reversal) ([6]; H69AR cells + 2 uM doxorubicin) 6.32% | inhibition [7] -4.4% | inhibition [8] 0.82% | growth inhibition [9] -1.58% | growth inhibition [10] 9.99% | viability increase [11] -1.83% | viability [12] 109% | viability [13] 98.6% | inhibition [14] 2.81% | RAM network inhibition [15] 1.04%

C/C=C/Cn1c(SCCCc2ccccc2)nc2c1c(=O)[nH]c(=O)n2C
89.5%: viability [1]
69.6%: viability [6, 17]
68.8%: viability [6, 16]
inactive: Her2 level [2] 72% | viability [3] 89.5% | viability [4] 61.2% | viability [5] 69.6% | differential viability (reversal) ([6]; H69AR cells + 2 uM doxorubicin) 0.835% | inhibition [7] 1.07% | inhibition [8] 3.61% | growth inhibition [9] -15.3% | growth inhibition [10] 1.29% | viability increase [11] -3.52% | viability [12] 66.8% | viability [13] 52.6% | inhibition [14] 1.32% | RAM network inhibition [15] 9.17%

Cc1ccnc(SCCn2c(N3CCN(Cc4ccccc4)CC3)nc3c2c(=O)[nH]c(=O)n3C)n1
inactive: Her2 level [2] 93.5% | viability [3] 85% | viability [4] 91.7% | viability [5] 87.5% | differential viability (reversal) ([6]; H69AR cells + 2 uM doxorubicin) -0.99% | inhibition [7] -3.6% | inhibition [8] -4.59% | growth inhibition [9] 3.26% | growth inhibition [10] 0.065% | viability increase [11] -1.27% | viability [12] 95.7% | viability [13] 99.3% | inhibition [14] 0.145% | RAM network inhibition [15] 2.81%
85%: viability [1]
87.5%: viability [6, 17]
88.4%: viability [6, 16]

Cc1cccc(C)c1OCc1nnc(SCC(=O)Nc2ccccc2F)o1
inactive: Her2 level [2] 101% | viability [3] 95.5% | viability [4] 108% | viability [5] 83% | differential viability (reversal) ([6]; H69AR cells + 2 uM doxorubicin) -7.2% | inhibition [7] -5.2% | inhibition [8] -5.17% | growth inhibition [9] -12.4% | growth inhibition [10] -9.96% | viability increase [11] -1.03% | viability [12] 98.8% | viability [13] 98.1% | inhibition [14] 3.38% | RAM network inhibition [15] 3.85%
95.5%: viability [1]
90.2%: viability [6, 16]
83%: viability [6, 17]

COc1ccc(S(=O)(=O)Nc2ccc(F)c(Cl)c2)cc1OC
92.3%: viability [6, 16]
97.5%: viability [1]
inactive: Her2 level [2] 93.5% | viability [3] 97.5% | viability [4] 106% | viability [5] 96.6% | differential viability (reversal) ([6]; H69AR cells + 2 uM doxorubicin) 4.3% | inhibition [7] -2.21% | inhibition [8] -10.2% | growth inhibition [9] -15.3% | growth inhibition [10] 4.31% | viability increase [11] -1.4% | viability [12] 86.3% | viability [13] 87.6% | inhibition [14] 0.595% | RAM network inhibition [15] 1.81%
96.6%: viability [6, 17]
